{
  "source": "PubChem BioAssay AID493231",
  "about": "(Broad Institute, 2011)",
  "note": "Potency and affinity values are given separately. Calls of active or inactive are those of the source. Where a call stands in place of a potency, no number is given. How the calls were made is not given here.",
  "data": [
    {"target": "Acyl-homoserine lactone acylase PvdQ (Pseudomonas aeruginosa (strain ATCC 15692 / DSM 22644 / CIP 104116 / JCM 14847 / LMG 12228 / 1C / PRS 101 / PAO1)) (UniProt Q9I194)", "sequence (Q9I194 whole entry, looked up)": "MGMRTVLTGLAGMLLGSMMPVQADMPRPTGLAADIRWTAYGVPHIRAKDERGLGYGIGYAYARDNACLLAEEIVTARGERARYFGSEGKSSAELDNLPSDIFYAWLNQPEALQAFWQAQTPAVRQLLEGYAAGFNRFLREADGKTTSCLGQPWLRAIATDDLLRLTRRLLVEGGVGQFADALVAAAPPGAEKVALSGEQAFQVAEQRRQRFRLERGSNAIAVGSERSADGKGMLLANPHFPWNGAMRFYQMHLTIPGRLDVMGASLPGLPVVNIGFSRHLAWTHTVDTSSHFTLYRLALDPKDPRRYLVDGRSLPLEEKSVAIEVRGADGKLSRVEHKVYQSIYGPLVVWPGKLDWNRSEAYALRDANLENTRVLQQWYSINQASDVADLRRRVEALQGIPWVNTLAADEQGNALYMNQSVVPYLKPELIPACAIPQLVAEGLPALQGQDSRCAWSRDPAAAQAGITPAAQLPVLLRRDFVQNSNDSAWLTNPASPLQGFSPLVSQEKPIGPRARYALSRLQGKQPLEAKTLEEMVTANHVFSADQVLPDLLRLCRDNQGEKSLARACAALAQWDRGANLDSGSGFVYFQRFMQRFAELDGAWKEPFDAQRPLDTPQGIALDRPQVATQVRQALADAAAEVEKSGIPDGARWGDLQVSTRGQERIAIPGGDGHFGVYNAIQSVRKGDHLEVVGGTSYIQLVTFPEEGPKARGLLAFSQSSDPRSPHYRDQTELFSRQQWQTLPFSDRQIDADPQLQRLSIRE", "assay": "P. aeruginosa PvdQ acylase inhibitors, dose response, biochemical, fluorescence, plate reader and imaging, cherry-picks (AID 493231);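 further: more negative values mean stronger inhibition of the acylase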", "details": "purified PvdQ acylase, fluorogenic substrate; series mostly up to 10 µM", "values": [
      {"smiles": "CC1CCCCN1C(=O)CSc1nc2ccccc2[nH]1", "note": "(stereo not drawn)", "outcome": "inactive"},
      {"smiles": "Cc1cc(C)cc(N2C(=O)CC(Sc3ccccc3C(=O)O)C2=O)c1", "note": "(stereo not drawn)", "outcome": "inactive"},
      {"smiles": "CCOC(=O)CC(NC(=O)c1ccco1)c1ccccc1Cl", "note": "(stereo not drawn)", "outcome": "inactive"},
      {"smiles": "O=C(Nc1nc2cc3c(cc2s1)OCO3)C1=COCCO1", "outcome": "inactive"},
      {"smiles": "N#C/C(=C\\c1ccc([N+](=O)[O-])cc1)c1ccccn1", "outcome": "inactive"},
      {"smiles": "O=C(Cc1cccc(NC(=O)C2CCN(C(=O)C3CCCCC3)CC2)c1)Nc1cccc(C(=O)N2CCCCC2)c1", "outcome": "inactive"},
      {"smiles": "O=C(/C=C/c1ccc(Cl)cc1)N1CCN(c2ccccc2[N+](=O)[O-])CC1", "outcome": "inactive"},
      {"smiles": "COc1ccc(Cl)c(NCCC(=O)O)c1", "outcome": "inactive"},
      {"smiles": "COc1cccc(CN(C)CC(=O)NNC(=O)c2ccc(Cl)cc2)c1", "outcome": "inactive"},
      {"smiles": "Cc1ccc(-c2nc3ccsc3c(=O)o2)cc1", "outcome": "inactive"},
      {"smiles": "NS(=O)(=O)c1ccc(N2CCOCC2)c(C(=O)NCc2cccs2)c1", "outcome": "inactive"},
      {"smiles": "COC(=O)c1cc(S(=O)(=O)Nc2cccc(S(N)(=O)=O)c2)oc1C", "outcome": "inactive"},
      {"smiles": "CC(C)[N+]1=C2C=CC=CC=C2SC12C([N+](=O)[O-])=CC(=[N+]([O-])[O-])C=C2[N+](=O)[O-]", "note": "(stereo not drawn)", "outcome": "inactive"},
      {"smiles": "Cn1nnnc1SCC(=O)NCCCc1ccccc1", "outcome": "inactive"},
      {"smiles": "Cc1ccc(OCCn2cc(/C(N)=N/O)c3ccccc32)cc1C", "outcome": "inactive"},
      {"smiles": "CCCSC1=C(C#N)C(c2ccc(OC)cc2)C2=C(CC(C)(C)CC2=O)N1", "note": "(stereo not drawn)", "outcome": "inactive"},
      {"smiles": "CN=C1S/C(=C\\c2ccc(SC)cc2)C(=O)N1C", "outcome": "inactive"},
      {"smiles": "Cn1cccc1Cc1nnc(SCC(=O)N2CCN(c3ccccc3)CC2)n1-c1ccc(F)cc1", "outcome": "inactive"}
    ]}
  ]
}
